Assay results as given in the supplement of paper PMC12669032.

Test system: Bacteroides dorei
Assay: growth AUC relative to DMSO control (median of replicates) (fraction); higher = more growth (less inhibition), active = hit call of the paper
Conditions: 20 µM; 24 h;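 active = AUC reduced over 20% with Padj below 0.05 in at least 2 of 3 replicates; inactive = otherwise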
Summary of the method: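 Area under the growth curve was normalised to the plate median of solvent-only wells, except on the industrial chemical plate, where row and column medians were used. Curves came from gut bacterial monocultures grown anaerobically at 37 °C in mGAM with 20 µM compound (1% DMSO), starting at OD600 0.05 and read at OD600 every hour for 24 h. The minimum OD of each curve was set to 0, and values are medians of three biological replicates grown on separate days.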

Growth AUC, active:
Oc1c(Cl)cc(Cl)c(Cl)c1Cc1c(O)c(Cl)cc(Cl)c1Cl 0.0142

Growth AUC, inactive:
S=C([S-])NCCNC(=S)[S-].[Mn+2] 0.979, COc1ccc(Cl)c(Cl)c1Cl 1.02, CCCCOC(=O)C(C)Oc1ccc(Oc2ccc(C(F)(F)F)cn2)cc1 (centres undefined) 0.951, CCCCOCN(C(=O)CS(=O)(=O)[O-])c1c(CC)cccc1CC.[Na+] 1.01, CC(C)OC(=O)N[C@H](C(=O)N[C@H](C)c1nc2ccc(F)cc2s1)C(C)C 0.934, COc1ccc(Oc2ccc(NC(=O)N(C)C)cc2)cc1 0.98, CCCCOCCOC(=O)COc1nc(Cl)c(Cl)cc1Cl 0.948, CCSC(=O)N(CC(C)C)CC(C)C 1.02, C#CC(C)N(C)C(=O)Nc1ccc(Cl)cc1 (centres undefined) 0.978, O=S(=O)(Oc1ccc(Cl)cc1)c1ccccc1 0.941, CC(C)c1nn(C(=O)NC(C)(C)C)c(=O)n1N 1.02, COC(=O)c1ccc(I)cc1S(=O)(=O)[N-]C(=O)Nc1nc(C)nc(OC)n1.[Na+] 0.933, C=O 1.02, O=C1NCC[n+]2ccccc21.[Br-] 0.761, CCCCOCCOCCOCc1cc2c(cc1CCC)OCO2 1.01, Cc1ccc(C)c(O)c1 1, CCNc1nc(N)[nH]c(=O)n1 1.01, O.O=C(Nc1ccc(Cl)c(Cl)c1)Nc1cc(Cl)ccc1Oc1ccc(Cl)cc1S(=O)(=O)[O-].[Na+] 0.908, O=c1cc(Cl)[nH]nc1-c1ccccc1 1.05, CCNC(=O)[C@@H](C)OC(=O)Nc1ccccc1 0.992, Cc1c(C(=O)c2c[nH]n(C)c2=O)ccc(S(C)(=O)=O)c1C1=NOCC1 0.989, NC(=S)Nc1cccc2ccccc12 0.835, c1cc2ccc3ccc4ccc5cccc6c(c1)c2c3c4c56 1.01, CCc1cccc(CC)c1N(COC)C(=O)CS(=O)(=O)[O-].[Na+] 0.989, CN(C)c1ccc(N=NS(=O)(=O)[O-])cc1.[Na+] 0.957, CCc1cc(C(=O)O)cc(CC)c1C1C(=O)N2CCOCCN2C1=O 1.05, FC(F)(F)C(=NOCC1OCCO1)c1ccc(Cl)cc1 0.969, Cc1nn(C)c(OCC(=O)c2ccccc2)c1C(=O)c1ccc(Cl)cc1Cl 0.987, C=CCO/N=C(\CCC)C1=C([O-])CC(C)(C)C(C(=O)OC)C1=O.[Na+] (centres undefined) 0.933, COC(=O)C(C)Oc1ccc(Cl)cc1Cl (centres undefined) 1.05, COc1cc(OC)nc(NC(=O)NS(=O)(=O)Nc2ccccc2C(=O)C2CC2)n1 0.963, O=C(Nc1ccc(O)cc1-c1ccc(Cl)cc1)c1cccnc1Cl 1.03, S=C([S-])NCCNC(=S)[S-].[Zn+2] 0.999, COC(=O)COc1ccc(Cl)cc1C 1.01, ClC=C(c1ccc(Cl)cc1)c1ccc(Cl)cc1 0.914, CCCOc1nc2ccc(I)cc2c(=O)n1CCC 1.01, C#CCN(C)c1c(C#N)cnn1-c1nn2c(c1Cl)CCCC2 0.987, COC(=O)c1ccccc1S(=O)(=O)NC(=O)Nc1nc(OC(F)F)cc(OC(F)F)n1 0.997
